Bioassay records from PubChem.
Tau fluor counter – counter-screen for tau fibril formation inhibitors; tau K18 P301L Alexa594 fluorescence, heparin fibrillization; Potency, µM (titrated, usually from 57.7 µM); 280,000 tested, 0.93% active; AID 1463; also: nearly all actives have a fitted effect of over 55% in size
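Human K18 P301L tau (15 uM unlabeled plus 0.24 uM Alexa 594-labeled, final) in 100 mM sodium acetate pH 7 was mixed with compound and 20 uM heparin and incubated 6 hr at 37 C.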
FBPA coupling cs – coupling enzyme interference in Giardia aldolase counter-screen | coupling enzyme system counterscreen, AmpLite Red fluorescence | activity change, negative = inhibition, % at 58.2 µM, hits read low | 290,000 tested, 0.67% active | AID 2472; in the data active = activity change below about -30%
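Fluorescence at 525 nm excitation and 598 nm emission measured inhibition of the coupled detection system without aldolase. Compounds (at 57.5 uM final) were preincubated 10 min at room temperature with coupling enzyme reagent before a 20 min substrate/AmpLite Red step.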
Tau fibril FP – inhibitors of human tau fibril formation. P10636. K18 P301L tau heparin fibrillization, Alexa594 FP, 6 h. Potency, µM (highest dose often 57.7 µM), usual class: inhibitors. 280,000 tested, 0.39% active. AID 1468; also: nearly all actives have a fitted effect of over 55% in size
Target sequence (P10636 561-689 P618L limits assumed): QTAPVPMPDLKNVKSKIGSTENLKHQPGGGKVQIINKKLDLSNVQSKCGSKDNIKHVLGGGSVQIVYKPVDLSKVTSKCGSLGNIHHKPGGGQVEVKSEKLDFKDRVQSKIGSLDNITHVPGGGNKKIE
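Compound effects on tau fibrillization are measured by Alexa 594 fluorescence polarization (ex 555, em 632 nm). K18 P301L tau is used at 15 uM with 0.24 uM labeled tracer, and 20 uM heparin induces aggregation over 6 hr at 37 C.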
Tau fibril ThT – inhibitors of human tau fibril formation, thioflavin T binding; P10636; recombinant tau K18 P301L, heparin-induced fibrillization, ThT fluorescence; 270,000 tested, 2.1% active; AID 1460; Potency, µM (series often up to 57.4 µM), actives largely listed as inhibitors; also: nearly all actives have a fitted effect of over 55% in size
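Using a mix of unlabeled (15 uM) and Alexa 594-labeled (0.24 uM) tau K18 P301L, heparin-triggered fibrillization over 6 hr at 37 C was scored by ThT fluorescence.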
G9a inh – blocks human histone lysine methyltransferase G9a | Potency, µM (titrated, usually from 102 µM), actives largely listed as inhibitors | G9a H3K9 monomethylation, AlphaScreen, 2 h | AID 504332 | 350,000 tested, 8.8% active | Q96KQ7; also: nearly all actives have a fitted effect of over 75% in size
Target sequence (Q96KQ7 913-1193 limits assumed): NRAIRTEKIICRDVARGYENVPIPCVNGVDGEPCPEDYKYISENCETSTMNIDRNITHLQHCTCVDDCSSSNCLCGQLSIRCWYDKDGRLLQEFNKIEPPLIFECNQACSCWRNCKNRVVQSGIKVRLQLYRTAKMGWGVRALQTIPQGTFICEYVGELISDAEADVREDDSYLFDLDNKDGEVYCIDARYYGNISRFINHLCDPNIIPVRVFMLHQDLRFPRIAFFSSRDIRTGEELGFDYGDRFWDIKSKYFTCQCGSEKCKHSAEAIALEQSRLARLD
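Using a bead-based AlphaScreen, monomethylated H3K9 product from 2 h room-temperature reactions (G9a 20 nM, peptide 500 nM, SAM 20 uM) was detected with 0.5 ug/mL rabbit anti-H3K9me1 antibody.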
Sfp inh – blocks B. subtilis Sfp PPTase activity; Q9F4F7; 310,000 tested, 3.5% active; Biochemical Sfp PPTase activity, qHTS; Potency, µM, most hits filed as inhibitors;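 also: the enzyme is Sfp with the accession as filed and its product quenches rhodamine fluorescence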
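Fluorescence-quenching assay with 15 nM Sfp, 5 uM rhodamine-CoA and 12.5 uM BHQ-2-labelled ybbR peptide in pH 7.6 Hepes/MgCl2 buffer. Enzyme was pre-incubated with compound for 15 min at room temperature. Rate was taken from the 30-min fluorescence change (525/598 nm).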
Of the large screens only hits and unclear results are named; the others gave an inactive call; [ ] = remark or other dose. Compounds with a hit are over-represented: about 11% of the library has one in this group of screens. Unless noted, calls follow the shape of the dose curve; as a rule, active = well fitted curve in the direction sought with a large enough effect; inconclusive = small, poorly fitted or top-dose-only effect, or another doubt; inactive = no such curve, though single readings can be large; an effect the other way counts as inactive or inconclusive.

O=C(COc1ccccc1)NNC(=O)COc1ccc([N+](=O)[O-])cc1	G9a inh inconclusive
COc1ccc(C)cc1-n1nnnc1SCC(=O)NC(=O)NCc1ccco1	G9a inh inconclusive, Sfp inh 15.8µM
CCOC(=O)c1ccc2c(c1)nc(SCC(=O)c1ccco1)n2CC	Tau fibril ThT inconclusive, G9a inh inconclusive, Sfp inh 50µM
Cc1ccc(CNc2ccc3c(c2)ncn3C(C)C)cc1	G9a inh 11.2µM
Cc1ccc(-c2nc3ncccn3c2Nc2ccc3c(c2)OCCO3)cc1	Tau fluor counter inconclusive, Tau fibril ThT inconclusive, G9a inh 45µM
COc1ccc(Nc2cc(C(=O)NCc3ccccn3)c3ccccc3n2)c(OC)c1	Tau fibril ThT inconclusive
CN1CCN(C(=O)c2cc([N+](=O)[O-])ccc2Cl)CC1	G9a inh 50µM (no result: Tau fluor counter, Tau fibril FP, Tau fibril ThT)
Cc1ccc(/C([O-])=C(/C(=S)NCc2ccc3c(c2)OCO3)[n+]2ccc(N(C)C)cc2)c(C)c1	G9a inh 50µM
CCOc1ccc(N2Cc3ccccc3C2)cc1	Tau fibril ThT inconclusive, G9a inh 2.5µM
COc1ccc(OC)c(CCNC(=O)CCc2nnc3ccc(N4CCOCC4)nn23)c1	none (no result: Tau fluor counter, FBPA coupling cs, Tau fibril FP, Tau fibril ThT)
CC(C)n1nnnc1SCC(=O)Nc1ccccc1N1CCOCC1	none
Cc1ccccc1NCc1ccc([N+](=O)[O-])s1	none (no result: Tau fluor counter, Tau fibril FP, Tau fibril ThT, G9a inh)
COc1cc(C2C(C(C)=O)=C(O)C(=O)N2CCN2CCOCC2)ccc1O (centres undefined)	G9a inh 50.1µM
C[C@H](NC(=O)[C@@H]1Cc2ccccc2CN1)C(=O)NCC1CCCO1 (some centres undefined)	G9a inh 39.8µM (no result: Tau fluor counter, FBPA coupling cs, Tau fibril FP, Tau fibril ThT)
CNC(=O)C(=O)NCC1OCCN1S(=O)(=O)c1ccc(OC)c(OC)c1 (centres undefined)	none (no result: Tau fluor counter, Tau fibril FP, Tau fibril ThT)
COc1ccc(N2CCN(CCC(N)=O)CC2)cc1	none
O=S(=O)(c1ccccc1)N1CCN(Cc2ccccc2C(F)(F)F)CC1	G9a inh 2.8µM
CCOC(=O)c1c(S(=O)(=O)NCC(=O)N2CCN(c3ccc(OC)cc3)CC2)c(C)n(C)c1C	none (no result: Tau fluor counter, FBPA coupling cs, Tau fibril FP, Tau fibril ThT, G9a inh)
CS(=O)(=O)N(CC(=O)NCCSc1ccccc1)c1cc(C(F)(F)F)ccc1Cl	none (no result: FBPA coupling cs, Sfp inh)
Cc1cc(C)c(N)c(C(=O)O)c1	none
Cc1ccc(C(=O)NC(=S)NNC(=O)c2ccccc2[N+](=O)[O-])cc1	G9a inh 8.9µM, Sfp inh 45µM
COC(=O)C1=C(NC(=O)CCCCl)CCS1	Sfp inh inconclusive
Cc1cc(/C=C2\SC(=O)N(C)C2=O)c(C)n1-c1ccc(S(N)(=O)=O)cc1	G9a inh 45µM (no result: Tau fluor counter, Tau fibril FP, Tau fibril ThT)
COc1ccc(CCn2c(-c3ccco3)nc3nc4ccccc4nc32)cc1	Sfp inh 35µM
COc1ccc(NC(=O)Cn2c3ncccc3c(=O)n2-c2ccc(C)c(C)c2)c(OC)c1	none (no result: FBPA coupling cs, Sfp inh)
COc1ccc(-c2nc(-c3ccccc3)c(-c3cc([N+](=O)[O-])ccc3C)[nH]2)cc1O	Tau fluor counter 14.1µM[quencher], Tau fibril ThT inconclusive, G9a inh 50.1µM
CC1(OC(=O)c2ccc(Cl)nc2)C(=O)C=C2C=C3CCCN3C=C2C1=O (centres undefined)	Tau fibril FP inconclusive, Tau fibril ThT 5µM, Sfp inh inconclusive
COc1cccc(C(=O)Oc2ccc(/C=N/Nc3ccc(C(=O)O)cc3)cc2OC)c1	Sfp inh inconclusive (no result: Tau fluor counter, Tau fibril FP, Tau fibril ThT, G9a inh)
COC(=O)CCC(=O)OC1(C)C(=O)C2=CN(CCc3c[nH]c4ccccc34)C(c3ccc(OC)cc3)=CC2=C(Br)C1=O (centres undefined)	none (no result: G9a inh)
CCOC(=O)N1CCC(N2C(=O)c3ccccc3C2Nc2cc(Cl)c(OC)cc2OC)CC1 (centres undefined)	Tau fibril ThT inconclusive, G9a inh 45µM
Cn1c(SCC(=O)c2ccccc2)nnc1-c1cnccn1	G9a inh 20µM, Sfp inh inconclusive
CCOC(=O)N1CCC(N2C(=O)c3ccccc3C2Nc2cc(OC)c(OC)c(OC)c2)CC1 (centres undefined)	G9a inh inconclusive
O=[N+]([O-])c1cc(/C=N/Nc2nc3ccccc3[nH]2)c(O)cc1O	Tau fluor counter inconclusive, Tau fibril ThT inconclusive, G9a inh 50µM
O=C(Nc1cccc2c1CCCC2)N1CCOc2ccc(Cl)cc21	none (no result: FBPA coupling cs, Sfp inh)
COc1ccc(OC)c(C(=O)c2ccc(C(=O)Nc3ccc(NC(C)=O)cc3)cc2)c1	none (no result: Tau fluor counter, FBPA coupling cs, Tau fibril FP, Tau fibril ThT)
CCOc1ccc(NCc2cc3c(C(C)(C)C)nn(-c4ccccc4)c3[nH]c2=O)cc1	Tau fluor counter inconclusive, Tau fibril ThT inconclusive, G9a inh 40µM
COc1cccc(C(=O)NCCS(=O)(=O)N2CCC3(CC2)OCCO3)c1	G9a inh 16µM (no result: Tau fluor counter, FBPA coupling cs, Tau fibril FP, Tau fibril ThT, Sfp inh)
C[C@H](c1ccccc1)N1C(=O)[C@H]2[C@@H]3[C@H](O)[C@H](O)CC(=O)[C@H]3CC[C@H]2C1=O	none (no result: G9a inh)
